Screens (PubChem BioAssay)
Hits are enriched below; roughly 9.5% of the tested compounds scored in any of these assays.
Tau fibril FP – blocks human tau fibril formation measured by polarization. P10636. K18 P301L tau heparin fibrillization, Alexa594 FP, 6 h. Potency, µM (series often up to 57.7 µM), hits mostly inhibitors. 0.39% of 280,000 active; also: nearly all actives have a fitted effect of over 55% in size
Target sequence (P10636 561-689 P618L limits assumed): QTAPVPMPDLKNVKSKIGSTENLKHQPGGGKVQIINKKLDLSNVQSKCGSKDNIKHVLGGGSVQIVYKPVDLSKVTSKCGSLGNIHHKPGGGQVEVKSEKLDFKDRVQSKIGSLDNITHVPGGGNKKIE
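FP of Alexa 594-tau after heparin (20 uM) induction. Substrate: human K18 P301L, 15 uM unlabeled, 0.24 uM labeled. Buffer 100 mM sodium acetate pH 7. 6 hr, 37 C.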
Tau fibril ThT – blocks human tau fibril formation measured by thioflavin T; Potency, µM (highest dose often 57.4 µM), hits mostly inhibitors; P10636; recombinant tau K18 P301L, heparin-induced fibrillization, ThT fluorescence; 2.1% of 270,000 active; also: nearly all actives have a fitted effect of over 55% in size
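ThT emission at 510 nm, taken 1 hr after adding 30 uM dye, quantifies aggregates formed when 20 uM heparin acts on human tau K18 P301L for 6 hr at 37 C.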
HPGD block – HPGD (human) dehydrogenase inhibition | P15428 | purified HPGD, NADH fluorescence kinetic, PGE2 substrate | Potency, µM, most hits filed as inhibitors | 4.3% of 150,000 active; active = well fitted inhibition curve with a large enough effect, not every such curve was filed as active; inconclusive = small, poorly fitted or top-dose-only effect, or another doubt; inactive = no such curve, though single readings can be large or run the other way
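NADH formation kinetics: reaction with 30 uM PGE2 and 1 mM NAD+ (final), 20 nM enzyme, Tris-HCl pH 8 with Tween 20, after 15 min compound preincubation at room temperature. Fluorescence change, last versus first of five reads.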
NPSR antag – antagonists of human neuropeptide S receptor cAMP signaling; Potency, µM (doses to about 38.3 µM), hits mostly inhibitors; 1% of 220,000 active; CHO-NPSR cells, cAMP TR-FRET, antagonist mode; Q6W5P4; AID 1461; also: nearly all actives have a fitted effect of over 50% in size
Tau fluor cs – counter-screen for tau fibril formation inhibitors | tau K18 P301L (four-repeat tau fragment) Alexa594 fluorescence, heparin fibrillization | Potency, µM (series often up to 57.7 µM) | 0.93% of 280,000 active | AID 1463; also: nearly all actives have a fitted effect of over 55% in size
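Human K18 P301L tau (15 uM unlabeled plus 0.24 uM Alexa 594-labeled, final) in 100 mM sodium acetate pH 7 was mixed with compound and 20 uM heparin and incubated 6 hr at 37 C.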
ALDH1A1 inh – blocks purified human ALDH1A1 activity. 7.3% of 220,000 active. Potency, µM (doses to about 75.3 µM), actives largely listed as inhibitors. Purified ALDH1A1, NADH fluorescence, propionaldehyde substrate; active = well fitted inhibition curve with a large enough effect, not every such curve was filed as active; inconclusive = small, poorly fitted or top-dose-only effect, or another doubt; inactive = no such curve, though single readings can be large or run the other way
Target sequence (P00352 whole entry, looked up): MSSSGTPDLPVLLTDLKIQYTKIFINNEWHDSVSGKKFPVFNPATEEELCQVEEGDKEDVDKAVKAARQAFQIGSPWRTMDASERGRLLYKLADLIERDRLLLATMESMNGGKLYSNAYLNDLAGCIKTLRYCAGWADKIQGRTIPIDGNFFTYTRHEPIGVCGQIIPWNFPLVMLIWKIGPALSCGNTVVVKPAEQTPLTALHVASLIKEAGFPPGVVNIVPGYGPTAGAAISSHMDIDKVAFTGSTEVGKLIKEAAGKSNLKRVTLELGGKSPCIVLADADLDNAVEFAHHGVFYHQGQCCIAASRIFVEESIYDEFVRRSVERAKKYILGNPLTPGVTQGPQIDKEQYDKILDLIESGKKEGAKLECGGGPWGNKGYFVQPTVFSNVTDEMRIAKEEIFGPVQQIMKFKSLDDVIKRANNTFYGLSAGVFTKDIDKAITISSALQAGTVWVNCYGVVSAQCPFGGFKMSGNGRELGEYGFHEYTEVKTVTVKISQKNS
A number is an active result; ! = a repeat was not active; [ ] = another dose, or the depositor's remark. Unless noted, calls follow the shape of the dose curve; as a rule, active = well fitted curve in the direction sought with a large enough effect; inconclusive = small, poorly fitted or top-dose-only effect, or another doubt; inactive = no such curve, though single readings can be large; an effect the other way counts as inactive or inconclusive.

Results for COc1cccc(-n2c(CN3CCN(C)CC3)nc3ccc([N+](=O)[O-])cc3c2=O)c1 ?
Tau fibril FP: inconclusive; Tau fibril ThT: inactive; HPGD block: 28µM; NPSR antag: inactive; Tau fluor cs: inactive; ALDH1A1 inh: inactive

What do the screens show for `C#CCO`?
HPGD block: inactive; ALDH1A1 inh: 22µM

How did COc1ccc(C2=NCC(=S)Nc3ccc(Cl)cc32)cc1Cl do in these assays?
Tau fibril FP: inactive; Tau fibril ThT: inactive; NPSR antag: inactive; Tau fluor cs: inactive; ALDH1A1 inh: inactive

How did CC(C)c1ccc(Cc2cnc(NC(=O)c3ccc4c(c3)CC(c3ccccc3)OC4=O)s2)cc1 (centres undefined) do in these assays?
Tau fibril FP: inconclusive; Tau fibril ThT: inactive; Tau fluor cs: inactive

How did CC(=NCCCN1CCOCC1)c1c(O)n(-c2ccccc2C)c(=O)[nH]c1=O do in these assays?
Tau fibril FP: inactive; Tau fibril ThT: inactive; HPGD block: inactive; NPSR antag: inactive; Tau fluor cs: inactive; ALDH1A1 inh: 14µM

What do the screens show for `CC(C)[C@H]1C(=O)N2CCC[C@H]2[C@]2(O)O[C@](NC(=O)[C@@H]3C=C4c5cccc6[nH]cc(c56)C[C@H]4N(C)C3)(C(C)C)C(=O)N12`?
Tau fibril FP: inconclusive; Tau fibril ThT: inconclusive; HPGD block: inconclusive; NPSR antag: 1µM; Tau fluor cs: inconclusive; ALDH1A1 inh: inconclusive

What do the screens show for `CC(C)C1C(=O)N2CCCC2[C@]2(O)O[C@@](NC(=O)[C@@H]3C=C4c5cccc6[nH]cc(c56)C[C@H]4N(C)C3)(C(C)C)C(=O)N12` (some centres undefined)?
Tau fibril FP: inconclusive; Tau fibril ThT: 20µM; HPGD block: inconclusive; Tau fluor cs: inconclusive; ALDH1A1 inh: inconclusive

Results for COC(=O)[C@@]1(Cc2ccccc2)[C@H]2c3cc(C(=O)N(C)C)[nH]c3C[C@H]2CN1C(=O)c1ccccc1 ?
Tau fibril FP: inactive; Tau fibril ThT: inactive; HPGD block: inactive; Tau fluor cs: inactive; ALDH1A1 inh: inactive

How did CN(C)C(=O)Cl do in these assays?
HPGD block: inactive; ALDH1A1 inh: inconclusive

How did CCn1nc(-c2cccs2)nc2c(=O)n(C)c(=O)nc1-2 do in these assays?
Tau fibril FP: inconclusive; Tau fibril ThT: 17.8µM; HPGD block: inactive; NPSR antag: 2.51µM; Tau fluor cs: inactive; ALDH1A1 inh: inconclusive

Results for CCOc1ccc2nc(N=Nc3c(O)[nH]c(=O)[nH]c3=O)sc2c1 ?
Tau fibril FP: inactive; Tau fibril ThT: 4.5µM; NPSR antag: inactive; Tau fluor cs: inactive; ALDH1A1 inh: inactive

What do the screens show for `Cn1cccc1/C=C1\C(=O)NC(=O)N(CCC2=CCCCC2)C1=O`?
Tau fibril FP: inactive; Tau fibril ThT: inconclusive; HPGD block: inactive; NPSR antag: inactive; Tau fluor cs: inactive; ALDH1A1 inh: inconclusive

What do the screens show for `CN1CCC2(CC1)C(C#N)=C(N)NC(S)=C2C#N`?
Tau fibril FP: inconclusive; Tau fibril ThT: 22.4µM; NPSR antag: inactive; Tau fluor cs: inconclusive; ALDH1A1 inh: inconclusive

How did CC(C)[C@@H](Br)C(=O)NCC(=O)O do in these assays?
HPGD block: inactive; ALDH1A1 inh: inactive[13.5 µM]

How did COc1ccc(CN2CCN(C(=O)Cc3ccccc3)CC2)c(OC)c1 do in these assays?
Tau fibril FP: inactive; Tau fibril ThT: inactive; HPGD block: inactive; NPSR antag: inactive; Tau fluor cs: inactive; ALDH1A1 inh: 17.8µM

What do the screens show for `Cc1ccc(S(=O)(=O)N[C@@H](CCCCN)C(=O)CCl)cc1`?
Tau fibril FP: inactive; Tau fibril ThT: inactive; HPGD block: inconclusive; NPSR antag: inactive; Tau fluor cs: inactive; ALDH1A1 inh: 8.91µM

What do the screens show for `O=C1NC(=O)N(CCc2ccc(F)cc2)C(=O)/C1=C/c1cccs1`?
Tau fibril FP: inactive; Tau fibril ThT: inconclusive; NPSR antag: inactive; Tau fluor cs: inactive; ALDH1A1 inh: 1.41µM

Results for NCCc1ccc(S(=O)(=O)O)cc1[N+](=O)[O-] ?
HPGD block: inactive; ALDH1A1 inh: inactive[13.5 µM]

Results for CC1(C)[C@@H](O)C[C@H]2[C@](C)(O)[C@@H]3CC[C@H]4[C@@H](O)[C@@]3(C[C@@H](O)[C@@]21O)C[C@@]4(C)O ?
Tau fibril FP: inactive; Tau fibril ThT: inactive; Tau fluor cs: inactive; ALDH1A1 inh: inactive

How did C[C@@]12CC[C@H]3[C@@H](CC[C@H]4C[C@@H](O)CC[C@]43C)[C@H]1CC[C@@H]2C(=O)C[C@H](O)C(F)(F)F do in these assays?
HPGD block: inactive; ALDH1A1 inh: inactive[13.5 µM]

What do the screens show for `CN1CCN(Cc2cc(C(C)(C)C)c(O)c(C(C)(C)C)c2)CC1`?
Tau fibril FP: inactive; Tau fibril ThT: inconclusive; HPGD block: inactive; NPSR antag: inactive; Tau fluor cs: inactive; ALDH1A1 inh: 22µM

How did O=C(Nc1ccc(Br)cc1)c1cccc(S(=O)(=O)N2CCc3ccccc32)c1 do in these assays?
Tau fibril FP: inconclusive; Tau fibril ThT: inactive; Tau fluor cs: inconclusive

How did CC(=O)Nc1ccc([As](=O)(O)c2ccc([N+](=O)[O-])cc2)cc1 do in these assays?
Tau fibril FP: inactive; Tau fibril ThT: inactive; NPSR antag: inactive; Tau fluor cs: inactive

What do the screens show for `N[C@@H](CCCCP(=O)(O)O)C(=O)O`?
Tau fibril FP: inactive; Tau fibril ThT: inactive; HPGD block: inactive; Tau fluor cs: inactive; ALDH1A1 inh: inactive

What do the screens show for `CCCc1[nH][nH]c(=O)c1C(c1ccc(Cl)cc1)C(C#N)C#N` (centres undefined)?
Tau fibril FP: inactive; Tau fibril ThT: inconclusive; HPGD block: 16µM; NPSR antag: inactive; Tau fluor cs: inactive; ALDH1A1 inh: inconclusive

What do the screens show for `Cc1ccc(-c2nc(S(=O)(=O)c3ccc(C)cc3)c(SCC(=O)Nc3ccc(F)cc3)o2)cc1`?
Tau fibril FP: inconclusive; Tau fibril ThT: inactive; Tau fluor cs: inconclusive

What do the screens show for `Oc1ccc2c3c1O[C@H]1c4[nH]c5c(c4C[C@@]4(O)[C@@H](C2)N(CC2CC2)CC[C@]314)C[C@]1(O)[C@H]2Cc3ccc(O)c4c3[C@@]1(CCN2CC1CC1)[C@@H]5O4`?
Tau fibril FP: inactive; Tau fibril ThT: inconclusive; HPGD block: inactive; Tau fluor cs: inactive; ALDH1A1 inh: inactive

How did Nc1c(C(=O)Nc2ccc(Cl)c(C(F)(F)F)c2)sc2nc3c(cc12)N1CCC3CC1 do in these assays?
Tau fibril FP: inconclusive; Tau fibril ThT: inconclusive; Tau fluor cs: 5µM[quencher]

What do the screens show for `Nc1c(C(=O)Nc2ccc(Cl)cc2)sc2nc3c(cc12)N1CCC3CC1`?
Tau fibril FP: inactive; Tau fibril ThT: inconclusive; Tau fluor cs: inconclusive

How did CCOC(=O)c1ccc(N2C(=O)c3n[nH]c(-c4cccs4)c3C2c2ccc(Cl)cc2Cl)cc1 (centres undefined) do in these assays?
Tau fibril FP: inconclusive; Tau fibril ThT: inactive; Tau fluor cs: inactive

Results for O=[As](O)(O)c1ccc(N=Nc2ccc([As](=O)(O)O)cc2)cc1 ?
HPGD block: inactive; ALDH1A1 inh: inactive[13.5 µM]

How did CN1C(=O)C(=Cc2ccccc2OCCOc2ccc([N+](=O)[O-])cc2)C(=O)N(C)C1=O do in these assays?
Tau fibril FP: inconclusive; Tau fibril ThT: 10µM; NPSR antag: inactive; Tau fluor cs: inconclusive; ALDH1A1 inh: 3.5µM
